Key:
Experiment in all cases: DAPPL (digital affinity profiling via proximity ligation, sequencing); 10 mM Tris-HCl pH 7.5, 50 mM NaCl, 1 mM DTT, 4% glycerol, room temperature, 30 min; GST-TFs on glutathione beads, 16-mer random dsDNA library, 0.1% formaldehyde crosslink after washing; high values mean tight binding
Details in all cases: protein: recombinant; tags: N-terminal GST; dsDNA, one strand shown
[1] = biological target: T1, SPIC (Homo sapiens, UniProt Q8N5J4 1-248)
T1 sequence: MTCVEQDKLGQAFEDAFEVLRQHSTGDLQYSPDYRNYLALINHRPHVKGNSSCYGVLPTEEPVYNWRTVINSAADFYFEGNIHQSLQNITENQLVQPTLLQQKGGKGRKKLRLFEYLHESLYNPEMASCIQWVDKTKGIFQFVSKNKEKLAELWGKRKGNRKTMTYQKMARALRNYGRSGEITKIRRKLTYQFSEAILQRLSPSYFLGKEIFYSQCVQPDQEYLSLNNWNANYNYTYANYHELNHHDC
Outline: (§1)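 GST fusions of human transcription factors were expressed in yeast and captured with glutathione beads. Once given DNA barcodes and pooled alongside a tag-only sample, they were incubated for 30 min at room temperature with 200 nmole of a random double-stranded 16-mer DNA library in Tris/NaCl/DTT/glycerol buffer, then washed, crosslinked (0.1% formaldehyde), proximity-ligated, PCR-amplified and sequenced on an Illumina NextSeq500. The binding signal of each hexamer is its read frequency for a factor divided by its frequency for the tag-only sample.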

[2] = biological target: T2, GABPA (Homo sapiens, UniProt Q06546 1-454)
T2 sequence: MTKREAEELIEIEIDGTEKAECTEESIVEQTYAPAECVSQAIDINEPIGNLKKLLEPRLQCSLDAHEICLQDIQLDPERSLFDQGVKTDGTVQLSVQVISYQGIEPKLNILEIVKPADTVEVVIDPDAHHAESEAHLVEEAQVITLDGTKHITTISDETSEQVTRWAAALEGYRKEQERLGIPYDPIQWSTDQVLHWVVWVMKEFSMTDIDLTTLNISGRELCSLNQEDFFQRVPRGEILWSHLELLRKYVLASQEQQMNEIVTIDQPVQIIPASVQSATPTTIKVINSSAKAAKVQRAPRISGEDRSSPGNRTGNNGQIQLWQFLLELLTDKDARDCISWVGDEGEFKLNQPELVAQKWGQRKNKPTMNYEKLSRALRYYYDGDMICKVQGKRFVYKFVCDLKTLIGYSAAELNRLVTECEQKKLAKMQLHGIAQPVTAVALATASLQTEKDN
Outline: as §1

[3] = biological target: ELF1 (Homo sapiens, UniProt P32519 1-619)
ELF1, sequence (P32519 whole entry): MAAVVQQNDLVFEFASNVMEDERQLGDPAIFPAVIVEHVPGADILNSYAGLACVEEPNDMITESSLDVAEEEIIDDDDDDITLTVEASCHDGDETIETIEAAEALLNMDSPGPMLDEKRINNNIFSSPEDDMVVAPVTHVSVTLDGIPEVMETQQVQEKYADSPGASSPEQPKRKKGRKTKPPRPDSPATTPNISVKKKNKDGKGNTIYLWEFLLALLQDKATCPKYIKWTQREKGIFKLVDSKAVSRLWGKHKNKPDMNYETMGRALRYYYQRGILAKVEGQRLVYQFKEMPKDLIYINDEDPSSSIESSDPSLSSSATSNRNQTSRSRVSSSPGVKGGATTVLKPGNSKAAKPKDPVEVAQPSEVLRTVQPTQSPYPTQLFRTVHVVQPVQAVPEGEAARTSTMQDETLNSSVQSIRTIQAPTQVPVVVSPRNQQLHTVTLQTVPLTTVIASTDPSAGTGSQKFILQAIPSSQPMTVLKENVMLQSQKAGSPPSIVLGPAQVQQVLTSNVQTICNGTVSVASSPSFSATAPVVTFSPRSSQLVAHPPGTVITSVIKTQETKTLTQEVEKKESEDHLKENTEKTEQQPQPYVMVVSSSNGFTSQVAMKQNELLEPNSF
Outline: as §1

[4] = biological target: T3, ELK3 (Homo sapiens, UniProt P41970 1-407)
T3 sequence: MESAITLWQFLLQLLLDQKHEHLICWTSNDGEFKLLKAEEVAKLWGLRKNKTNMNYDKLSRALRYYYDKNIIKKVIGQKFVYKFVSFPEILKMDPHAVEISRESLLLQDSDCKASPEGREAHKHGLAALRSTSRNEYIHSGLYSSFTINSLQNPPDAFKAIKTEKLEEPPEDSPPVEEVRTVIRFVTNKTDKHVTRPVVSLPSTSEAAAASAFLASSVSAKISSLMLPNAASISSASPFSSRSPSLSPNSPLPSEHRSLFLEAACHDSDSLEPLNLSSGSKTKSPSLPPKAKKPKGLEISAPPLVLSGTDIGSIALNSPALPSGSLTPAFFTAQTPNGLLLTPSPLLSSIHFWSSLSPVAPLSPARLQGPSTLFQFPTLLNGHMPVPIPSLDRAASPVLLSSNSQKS
Outline: as §1

[5] = biological target: T4, FEV (Homo sapiens, UniProt Q99581 1-238)
T4 sequence: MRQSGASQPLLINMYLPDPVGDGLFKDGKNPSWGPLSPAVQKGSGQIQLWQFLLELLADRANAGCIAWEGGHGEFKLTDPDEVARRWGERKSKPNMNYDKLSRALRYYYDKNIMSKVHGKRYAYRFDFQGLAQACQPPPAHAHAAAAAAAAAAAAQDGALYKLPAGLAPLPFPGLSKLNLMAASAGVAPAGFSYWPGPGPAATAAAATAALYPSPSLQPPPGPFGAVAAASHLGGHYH
Outline: as §1

[6] = biological target: ELF4 (Homo sapiens, UniProt Q99607 1-663)
ELF4, sequence (Q99607 whole entry): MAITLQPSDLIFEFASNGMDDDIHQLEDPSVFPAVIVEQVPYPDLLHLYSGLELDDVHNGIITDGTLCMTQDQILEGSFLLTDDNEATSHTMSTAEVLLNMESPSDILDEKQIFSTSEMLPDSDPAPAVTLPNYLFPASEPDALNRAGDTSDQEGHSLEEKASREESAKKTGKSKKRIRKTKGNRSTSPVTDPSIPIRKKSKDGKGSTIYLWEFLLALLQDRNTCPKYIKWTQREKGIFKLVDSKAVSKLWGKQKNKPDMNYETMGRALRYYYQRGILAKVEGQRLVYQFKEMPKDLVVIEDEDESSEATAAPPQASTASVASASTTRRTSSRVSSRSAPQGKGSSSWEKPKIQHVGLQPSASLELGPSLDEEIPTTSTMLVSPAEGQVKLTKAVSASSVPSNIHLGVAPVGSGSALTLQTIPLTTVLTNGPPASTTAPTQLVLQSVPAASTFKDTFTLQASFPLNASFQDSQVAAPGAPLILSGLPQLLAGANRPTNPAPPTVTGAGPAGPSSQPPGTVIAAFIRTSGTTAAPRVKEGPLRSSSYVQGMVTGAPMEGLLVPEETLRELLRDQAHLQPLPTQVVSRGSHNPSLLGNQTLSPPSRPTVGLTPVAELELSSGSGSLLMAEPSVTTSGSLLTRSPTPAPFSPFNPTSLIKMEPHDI
Outline: as §1

[7] = biological target: T5, ELK4 (Homo sapiens, UniProt P28324-2 1-405)
T5 sequence: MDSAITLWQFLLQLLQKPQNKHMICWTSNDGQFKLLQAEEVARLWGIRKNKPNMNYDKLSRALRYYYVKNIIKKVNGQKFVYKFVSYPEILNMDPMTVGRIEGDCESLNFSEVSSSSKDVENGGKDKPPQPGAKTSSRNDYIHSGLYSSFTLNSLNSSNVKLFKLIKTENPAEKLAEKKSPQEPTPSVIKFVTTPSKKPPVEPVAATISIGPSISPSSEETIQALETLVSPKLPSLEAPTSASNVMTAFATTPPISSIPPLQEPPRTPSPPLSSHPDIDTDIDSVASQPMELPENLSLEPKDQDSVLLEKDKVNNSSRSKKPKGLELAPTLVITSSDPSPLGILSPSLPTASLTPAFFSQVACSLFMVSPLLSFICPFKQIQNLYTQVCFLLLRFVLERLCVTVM
Outline: as §1

[8] = biological target: ETV1 (Homo sapiens, UniProt P50549 1-477)
ETV1, sequence (P50549 whole entry): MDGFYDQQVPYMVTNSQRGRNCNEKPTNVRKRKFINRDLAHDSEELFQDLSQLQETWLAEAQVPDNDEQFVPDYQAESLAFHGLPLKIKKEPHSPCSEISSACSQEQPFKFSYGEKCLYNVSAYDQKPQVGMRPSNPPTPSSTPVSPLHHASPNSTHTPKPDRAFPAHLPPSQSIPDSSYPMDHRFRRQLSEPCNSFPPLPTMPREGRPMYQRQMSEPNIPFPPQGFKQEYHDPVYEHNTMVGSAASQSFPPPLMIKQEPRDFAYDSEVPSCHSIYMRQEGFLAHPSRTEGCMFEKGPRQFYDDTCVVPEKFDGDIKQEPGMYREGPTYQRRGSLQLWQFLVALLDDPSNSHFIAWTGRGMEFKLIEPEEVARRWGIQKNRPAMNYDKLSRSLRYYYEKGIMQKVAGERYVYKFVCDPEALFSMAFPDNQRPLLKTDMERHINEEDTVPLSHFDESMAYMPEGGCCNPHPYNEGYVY
Outline: as §1

[9] = biological target: T6, ETV3L (Homo sapiens, UniProt Q6ZN32 1-361)
T6 sequence: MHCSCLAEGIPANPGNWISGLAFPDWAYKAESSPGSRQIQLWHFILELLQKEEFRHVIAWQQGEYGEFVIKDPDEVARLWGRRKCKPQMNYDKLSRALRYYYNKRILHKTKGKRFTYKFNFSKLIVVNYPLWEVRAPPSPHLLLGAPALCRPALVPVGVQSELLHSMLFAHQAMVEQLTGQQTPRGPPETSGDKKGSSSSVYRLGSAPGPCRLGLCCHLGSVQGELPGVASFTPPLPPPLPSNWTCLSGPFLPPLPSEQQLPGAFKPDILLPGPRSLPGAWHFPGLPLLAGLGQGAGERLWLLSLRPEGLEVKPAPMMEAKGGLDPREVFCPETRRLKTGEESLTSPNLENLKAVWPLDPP
Outline: as §1

[10] = biological target: T7, SPDEF (Homo sapiens, UniProt O95238 1-335)
T7 sequence: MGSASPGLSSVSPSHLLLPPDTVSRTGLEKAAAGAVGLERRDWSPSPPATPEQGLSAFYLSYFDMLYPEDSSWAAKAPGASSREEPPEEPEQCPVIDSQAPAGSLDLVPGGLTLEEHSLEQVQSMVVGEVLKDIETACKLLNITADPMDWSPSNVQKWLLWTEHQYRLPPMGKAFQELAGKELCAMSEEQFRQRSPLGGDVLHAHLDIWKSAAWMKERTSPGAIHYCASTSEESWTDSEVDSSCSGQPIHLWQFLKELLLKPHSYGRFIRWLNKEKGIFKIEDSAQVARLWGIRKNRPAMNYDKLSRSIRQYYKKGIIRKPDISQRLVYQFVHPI
Outline: as §1

[11] = biological target: T8, ELF5 (Homo sapiens, UniProt Q9UKW6-2 1-255)
T8 sequence: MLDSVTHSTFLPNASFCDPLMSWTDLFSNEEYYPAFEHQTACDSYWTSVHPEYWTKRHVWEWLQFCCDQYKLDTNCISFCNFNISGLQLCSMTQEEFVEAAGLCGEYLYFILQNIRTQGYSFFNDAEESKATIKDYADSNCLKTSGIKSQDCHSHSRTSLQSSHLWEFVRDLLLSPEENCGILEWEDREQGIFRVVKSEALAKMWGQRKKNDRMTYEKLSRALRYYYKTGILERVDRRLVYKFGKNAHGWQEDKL
Outline: as §1

[12] = biological target: T9, ETV3 (Homo sapiens, UniProt P41162-2 1-143)
T9 sequence: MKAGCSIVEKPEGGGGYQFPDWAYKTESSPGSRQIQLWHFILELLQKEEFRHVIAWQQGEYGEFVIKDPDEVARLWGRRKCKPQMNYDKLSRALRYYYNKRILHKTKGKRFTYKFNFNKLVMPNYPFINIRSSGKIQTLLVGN
Outline: as §1

| Sequence | binding signal [1] | binding signal [2] | binding signal [3] | binding signal [4] | binding signal [5] | binding signal [6] | binding signal [7] | binding signal [8] | binding signal [9] | binding signal [10] | binding signal [11] | binding signal [12] |
| --- | --- | --- | --- | --- | --- | --- | --- | --- | --- | --- | --- | --- |
| AGGCAC | 1.03 fold enrichment (6-mer frequency, TF over GST control) |  |  |  |  |  |  |  |  |  |  |  |
| CGCCAC | 1.02 fold enrichment (6-mer frequency, TF over GST control) | 1.04 fold enrichment (6-mer frequency, TF over GST control) | 1.08 fold enrichment (6-mer frequency, TF over GST control) | 1.04 fold enrichment (6-mer frequency, TF over GST control) | 1.11 fold enrichment (6-mer frequency, TF over GST control) | 1.03 fold enrichment (6-mer frequency, TF over GST control) | 1.07 fold enrichment (6-mer frequency, TF over GST control) | 1.06 fold enrichment (6-mer frequency, TF over GST control) | 1.03 fold enrichment (6-mer frequency, TF over GST control) | 1.05 fold enrichment (6-mer frequency, TF over GST control) | 1.05 fold enrichment (6-mer frequency, TF over GST control) | 1.02 fold enrichment (6-mer frequency, TF over GST control) |
